# Measured values reported in PubChem BioAssay AID651820 (National Center for Advancing Translational Sciences (NCATS), 2012).
# About 12,000 (3.5%) of roughly 340,000 compounds were called active. Entries that show only a call come without a potency. About 18% were inconclusive and are not listed. The full list was thinned out, with actives kept by preference. A number with no mark means an inactive call. Calls follow the shape of the dose curve; as a rule, active = well fitted inhibition curve with a large enough effect; inconclusive = small, poorly fitted or top-dose-only effect, or another doubt; inactive = no such curve, though single readings can be large or run the other way.
# Experiment: qHTS Assay for Inhibitors of Hepatitis C Virus (HCV)
# Details: Huh7.5.1 HCVcc-Cre infection, luciferase reporter, 44 h; series mostly up to 41.8 µM
# Procedure, shortened: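 Infectious HCVcc-Cre (~0.5 moi) was added to cells just after compound, with cells seeded 4 h earlier at 1,000 per well. Luciferase activity after 44 h culture reported infection; substrate was incubated 15 min at room temperature before reading.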
# Potency is read from the fitted curve at half-maximal effect.
Structure (SMILES),Potency,"activity change, negative = inhibition"
O=C(OCCOc1ccccc1F)c1cc(S(=O)(=O)N2CCOCC2)ccc1F,inactive,–
Fc1ccc2[nH]c3c(N4CCN(Cc5ccc6c(c5)OCO6)CC4)ncnc3c2c1,2.51 µM (active),–
O=C(COC(=O)Cc1c[nH]c2ccccc12)NCCc1ccccc1,inactive,–
Nc1ncnc2c1ncn2[C@@H]1O[C@H](CNCc2cccn2-c2nccs2)[C@@H](O)[C@H]1O,inactive,–
Cc1cc(C(=O)N/N=C/c2ccc(N3CCOCC3)cc2)c(C)o1,inactive,–
CCC1(C)Cc2c(sc3nc(SC)nc(N)c23)CO1 (configuration not stated),inactive,–
O=C(Nc1cccc(S(=O)(=O)NC2=NCCC2)c1)c1ccc(F)cc1F,inactive,–
COC(=O)[C@]1(Cc2ccccc2)N[C@H](CN(C)S(=O)(=O)c2ccc(F)cc2)[C@@H]2C(=O)N(Cc3ccccc3)C(=O)[C@@H]21,inactive,–
Cc1nc2ccc(NC(=O)C3CCCCC3)cc2s1,inactive,–
Cc1nn(C)c(Oc2ccc(Cl)cc2)c1C=O,inactive,–
COc1cc2c(cc1OC)C(c1ccc(C)o1)CC(=O)N2 (configuration not stated),inactive,–
CCCCNC1(C#N)CCN(Cc2ccccc2)CC1,inactive,–
CC(C)COc1ccc(C(=O)NNC(=O)CCC(=O)c2cccs2)cc1,inactive,–
COc1cc(/C=N\Nc2nc(-c3cccs3)c(NC(C)=O)s2)ccc1O,inactive,–
CC(=O)c1ccc(S(=O)(=O)N2CCN(c3nc4c(C)c(C)ccc4cc3C#N)CC2)cc1,10 µM (active),–
CS(=O)(=O)c1ccc(Cl)c(NC(=O)COC(=O)c2cccc(S(=O)(=O)N3CCCC3)c2)c1,inactive,–
COc1ccc(C(=O)NCC(=O)N/N=C/c2cccnc2)cc1,inactive,–
CCOc1ccccc1/C=N/Nc1nc2ccccc2o1,12.6 µM (active),–
CC(=O)NCCC(=O)Nc1cc(S(=O)(=O)N2CCCCC2)ccc1Oc1cccc(C)c1,inactive,–
Cc1noc(C)c1NC(=O)Nc1ccc2c(c1)C(=O)N([C@H](C)CO)C[C@H](C)[C@@H](CN(C)S(=O)(=O)c1cn(C)cn1)O2,inactive,–
O=C(NC(Nc1nc2ccc([N+](=O)[O-])cc2s1)(C(F)(F)F)C(F)(F)F)c1ccccc1,0.562 µM (active),–

Structure (SMILES),Potency,"activity change, negative = inhibition"
CC1(C)CC(=O)c2ccc(O)cc2O1,inactive,–
Nc1cc(N)nc(SCC(=O)Nc2cccc(S(=O)(=O)N3CCCCC3)c2)n1,inactive,–
CCOC(=O)Nc1ccc2c(c1)N(C(=O)CCN1CCN(CCO)CC1)c1ccccc1CC2,inactive,–
CC(C)(C)n1ncc2c(=O)n(Cc3ccc(Cl)cc3)cnc21,11.2 µM (active),–
CC(C)c1ccc(S(=O)(=O)N2CCN(C(C)C(=O)NC3CCCC3)CC2)cc1 (configuration not stated),inactive,–
N#C/C(=C/c1ccc(-c2ccccc2[N+](=O)[O-])o1)C(=O)NCCN1CCCCC1,inactive,–
CC(=O)Nc1ccc(C(=O)NNC(=O)CCCCC(=O)NNC(=O)c2ccc(NC(C)=O)cc2)cc1,inactive,–
CCOC(=O)C1(CCOC)CCN(Cc2ccc(C(=O)OC)cc2)CC1,inactive,–
Cc1nc(N)nc(Cl)c1CCC1OCCO1,inactive,–
COc1ccc(NC(=O)CN(C)C(=O)CC2CCCCC2)cc1,inactive,–
Cc1[nH]c2ccccc2c1/C=N/NC(=O)CNC(=O)c1ccc2c(c1)OCO2,inactive,–
CCc1ccc(CNC(=O)C2CCN(c3nnc(C)c4c(C)n(-c5ccc(C)cc5)nc34)CC2)cc1,8.91 µM (active),–
CCCN(C(=O)c1nc2nccc(C)n2n1)c1c(N)n(Cc2ccccc2)c(=O)[nH]c1=O,inactive,–
COc1cccc(NC(=O)c2ccc(Cn3cc([N+](=O)[O-])cn3)o2)c1,inactive,–
C=CCOc1cccc(C2C(C(=O)c3ccc(C)o3)=C(O)C(=O)N2c2nnc(C)s2)c1 (configuration not stated),inactive,–
COC(=O)C(C)Sc1nc2c(c(=O)n(C)c(=O)n2C)n1Cc1cccc(C)c1 (configuration not stated),inactive,–
CCCCN(CC)C(=O)c1ccc2c(c1)OCO2,inactive,–
COc1cccc(NC(=O)CN(C)C(=O)CSC(=S)N2CCCC2)c1,–,7.26% [at 8.37 µM]
COc1ccc(S(=O)(=O)N2CCCCC2)cc1NC(=O)c1cc([N+](=O)[O-])ccc1N1CCOCC1,7.94 µM (active),–
O=C(Cn1cnc2ccccc2c1=O)Nc1cccc(S(=O)(=O)N2CCCCC2)c1,11.2 µM (active),–
COc1cc(OC)cc(C(=O)NCC(=O)OCC(=O)NC(C)CCc2ccccc2)c1 (configuration not stated),inactive,–

Structure (SMILES),Potency,"activity change, negative = inhibition"
Cc1ccc(C)c(S(=O)(=O)N(C)c2ccc(OC(=O)C3CCN(C(=O)c4ccc(F)cc4)CC3)cc2)c1,inactive,–
COc1ccccc1CNS(=O)(=O)c1cc2c3c(c1)CCC(=O)N3CCC2,inactive,–
Cc1nnc(NC(=O)C(c2ccccc2)c2ccccc2)s1,inactive,–
CC(C)CC(N=C1NC(C)(C)Cc2ccccc21)C(=O)O (configuration not stated),inactive,–
CCOC(=O)[C@H]1[C@H]2COc3ccccc3[C@@H]2N2C(=O)CN(Cc3ccccc3)C(=O)[C@@]12C,inactive,–
CCCOc1ccc(Cc2c(Cl)nc(SC)nc2NC)cc1,2.82 µM (active),–
CC(=O)N(C)c1ccc(NC(=O)Nc2cccc3ccccc23)cc1,12.6 µM (active),–
OCC1(Cc2ccccc2)CCN(Cc2cc3ccccc3o2)CC1,inactive,–
COc1ccc(S(=O)(=O)N2CCN(c3cnccn3)CC2)cc1,inactive,–
Cc1ccccc1SCC(=O)OCC(=O)N1CC(=O)Nc2ccccc21,inactive,–
N#Cc1c(/N=C/N2CCCC2)oc(-c2ccccc2)c1-c1ccccc1,14.1 µM (active),–
CC1=CC(C)(C)N(C(=O)CSc2nnc(-c3ccccc3)o2)c2ccc(C)cc21,11.2 µM (active),–
CCOC(=O)c1c(NC(=S)NC)sc2c1CCCC2,inactive,–
COc1ccc(CNC(=O)COC(=O)C(CCSC)N2C(=O)c3ccccc3C2=O)cc1 (configuration not stated),inactive,–
CCOc1cc(C=NNC(=O)CCCC(=O)NN=Cc2ccc(O)c(OCC)c2)ccc1O,inactive,–
O=C(O)CCCc1ccccc1,inactive,–
Cc1nn(-c2ccc(F)cc2)c(Cl)c1/C=C(/CCC(=O)O)c1nc2ccccc2s1,inactive,–
CC(C)(C)n1nnnc1C(c1ccc(F)cc1)N1CCN(Cc2ccc3c(c2)OCO3)CC1 (configuration not stated),inactive,–
CN(Cc1cnccn1)C(=O)c1cc(COc2cccc(C(F)(F)F)c2)on1,inactive,–
COc1ccccc1OCc1nnc(SCC(N)=O)n1-c1ccccc1,inactive,–
